Shown are actives, neighbours in structure and some others; about 4% of the full set was active somewhere.
Bead autofluor: counter-screen for toxin protease inhibitors: compound fluorescence | compound autofluorescence counterscreen, microsphere flow cytometry; active compounds read high | fluorescence intensity (concentration not given with the values) | hit rate 3.1% among 360,000; in the data active = fluorescence intensity above about 16000; inconclusive = no clear call, values can overlap the other calls
BoNT-F LC inh: BoNT F light chain protease inhibition; Multiplex microsphere protease cleavage assay, flow cytometry; hit rate 0.22% among 360,000; AID 588497; inhibition, % at 10 µM; in the data active = inhibition above about 35%, passing the limit was not always enough; inconclusive = no clear call, values can overlap the other calls
MazF activator: increases E. coli MazEF RNase cleavage of RNA; hit rate 0.32% among 350,000; activation, % at 20 µM; FAM/BHQ RNA-DNA oligo cleavage fluorescence, 5 h; P0AE70; in the data active = activation above about 50%
Anthrax LF inh2: blocks Bacillus anthracis lethal factor protease. AID 588501. hit rate 0.12% among 360,000. P15917. inhibition, % at 10 µM. multiplex microsphere protease cleavage assay, LF
Target sequence (P15917 whole entry, looked up): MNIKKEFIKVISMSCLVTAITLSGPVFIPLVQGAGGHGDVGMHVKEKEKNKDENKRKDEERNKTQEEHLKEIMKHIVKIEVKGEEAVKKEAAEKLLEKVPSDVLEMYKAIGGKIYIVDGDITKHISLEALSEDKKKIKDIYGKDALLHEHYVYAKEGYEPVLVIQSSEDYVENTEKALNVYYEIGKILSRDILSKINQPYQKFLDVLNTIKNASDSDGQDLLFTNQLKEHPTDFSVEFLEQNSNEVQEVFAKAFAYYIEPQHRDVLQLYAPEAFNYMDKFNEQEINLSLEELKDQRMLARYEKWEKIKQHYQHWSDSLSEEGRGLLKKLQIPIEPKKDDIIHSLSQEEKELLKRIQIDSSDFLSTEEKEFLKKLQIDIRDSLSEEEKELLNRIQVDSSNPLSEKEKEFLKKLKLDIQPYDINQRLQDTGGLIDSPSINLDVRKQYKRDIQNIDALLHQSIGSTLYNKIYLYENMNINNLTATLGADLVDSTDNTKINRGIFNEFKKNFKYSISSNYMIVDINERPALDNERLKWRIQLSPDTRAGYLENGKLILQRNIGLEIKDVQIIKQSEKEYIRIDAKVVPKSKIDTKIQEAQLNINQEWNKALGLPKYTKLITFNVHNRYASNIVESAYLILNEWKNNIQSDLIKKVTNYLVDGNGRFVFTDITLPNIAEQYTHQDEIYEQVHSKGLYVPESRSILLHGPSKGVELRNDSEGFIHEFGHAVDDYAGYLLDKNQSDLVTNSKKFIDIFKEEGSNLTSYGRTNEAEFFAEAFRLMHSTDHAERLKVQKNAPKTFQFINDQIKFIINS
VHR inh abs: inhibitors of human VHR1 phosphatase (DUSP3); P51452; recombinant VHR phosphatase, pNPP absorbance; inhibition, % at 13.3 µM; hit rate 0.52% among 290,000; AID 1654; in the data active = inhibition above about 50%
BoNT A protease: blocks Botulinum neurotoxin A light chain protease; multiplex microsphere protease substrate cleavage, flow cytometry; inhibition, % at 10 µM; hit rate 0.17% among 360,000; AID 588499
A number is an active result. Rule as the data show it, unless noted: active = inhibition above about 30%; inconclusive = no clear call, values can overlap the other calls; inactive = below that.

What do the screens show for `CC(OC(=O)CCCCCN=C1NS(=O)(=O)c2ccccc21)C(=O)Nc1cc(Cl)cc(Cl)c1` (stereo not given)?
Bead autofluor: inactive; BoNT-F LC inh: inactive; MazF activator: inactive; Anthrax LF inh2: inactive; VHR inh abs: inactive; BoNT A protease: inactive

Results for O=C(NNC(=O)C1CC1c1ccccc1)Nc1cccc(Cl)c1 (stereo not given) ?
Bead autofluor: inactive; BoNT-F LC inh: inactive; MazF activator: inactive; Anthrax LF inh2: inactive; VHR inh abs: inactive; BoNT A protease: inactive

What do the screens show for `O=C(O)CCCC(=O)Nc1nc2n(n1)C(c1ccc(F)cc1)CC(c1ccc(Cl)cc1)N2` (stereo not given)?
Bead autofluor: 21330; BoNT-F LC inh: inactive; MazF activator: inactive; Anthrax LF inh2: inactive; VHR inh abs: inactive; BoNT A protease: inactive

Results for Cc1ccc(S(=O)(=O)Cc2ccc(C(=O)NCc3ccc4c(c3)OCO4)o2)cc1 ?
Bead autofluor: 22168; BoNT-F LC inh: inactive; MazF activator: inactive; Anthrax LF inh2: inactive; VHR inh abs: inactive; BoNT A protease: inconclusive

What do the screens show for `O=[N+]([O-])c1ccc(CP(=O)(c2ccccc2)c2ccccc2)cc1`?
Bead autofluor: inactive; BoNT-F LC inh: inconclusive; MazF activator: inactive; Anthrax LF inh2: inactive; VHR inh abs: 56; BoNT A protease: inactive

How did CCC(CC)NC(=O)COC(=O)c1ccc(OCC(=O)Nc2ccccc2OC)c(OC)c1 do in these assays?
Bead autofluor: 21089; BoNT-F LC inh: inactive; MazF activator: inactive; Anthrax LF inh2: inactive; VHR inh abs: inactive; BoNT A protease: inconclusive

Results for CC(C)N(C(=O)COC(=O)c1cc(Cl)cc(Cl)c1N)C(C)C ?
Bead autofluor: 21720; BoNT-F LC inh: inactive; MazF activator: inactive; Anthrax LF inh2: inactive; VHR inh abs: inactive; BoNT A protease: inactive

How did CCN(c1ccccc1)S(=O)(=O)c1cc(C(=O)NCC(c2ccco2)N2CCCCC2)ccc1C (stereo not given) do in these assays?
Bead autofluor: inactive; BoNT-F LC inh: inactive; MazF activator: inactive; Anthrax LF inh2: inactive; BoNT A protease: inactive

Results for COc1ccc(OCCOC(=O)c2cccc(-n3cnnn3)c2)cc1 ?
Bead autofluor: 20878; BoNT-F LC inh: inactive; MazF activator: inactive; Anthrax LF inh2: inactive; VHR inh abs: inactive; BoNT A protease: inactive

How did CC1=CCC(C(=O)O)C(C(=O)NC2CCCCC2)C1 (stereo not given) do in these assays?
Bead autofluor: inactive; BoNT-F LC inh: inactive; MazF activator: inactive; Anthrax LF inh2: inactive; VHR inh abs: inactive; BoNT A protease: inactive

What do the screens show for `CC(CN1CCOCC1)OC(=O)/C=C/c1ccccc1` (stereo not given)?
Bead autofluor: inactive; BoNT-F LC inh: inactive; MazF activator: inactive; Anthrax LF inh2: inactive; VHR inh abs: inactive; BoNT A protease: inactive

How did COc1cc(/C=C(\C#N)c2nn(CCO)c(N)c2C#N)cc(OC)c1OC do in these assays?
Bead autofluor: inactive; BoNT-F LC inh: inactive; MazF activator: inactive; Anthrax LF inh2: inactive; VHR inh abs: inactive; BoNT A protease: inactive

What do the screens show for `CCOc1ccccc1NC(=O)CSc1nnc(-c2cnccn2)n1C`?
Bead autofluor: inconclusive; BoNT-F LC inh: inactive; MazF activator: inactive; Anthrax LF inh2: inactive; VHR inh abs: inactive; BoNT A protease: inconclusive

How did O=C(CSc1nc(-c2ccccc2)nc2ccccc12)Nc1nccs1 do in these assays?
Bead autofluor: inactive; BoNT-F LC inh: inactive; MazF activator: 136; Anthrax LF inh2: inactive; VHR inh abs: inactive; BoNT A protease: inactive

Results for CCN(CC)S(=O)(=O)c1cccc(C(=O)Nc2cc(C)cc(C)c2)c1 ?
Bead autofluor: inactive; BoNT-F LC inh: inactive; MazF activator: inactive; Anthrax LF inh2: inactive; VHR inh abs: inactive; BoNT A protease: inactive

How did CCC(C)[C@H](NC(=O)N1CCn2c1nc1ccccc12)C(=O)NCc1ccccc1 (stereo not given in full) do in these assays?
Bead autofluor: inactive; BoNT-F LC inh: inactive; MazF activator: inactive; Anthrax LF inh2: inactive; VHR inh abs: 50.2; BoNT A protease: inactive

How did CC(=O)NC1(C(F)(F)F)C(=O)Nc2c1c(=O)[nH]c(=O)n2Cc1ccco1 (stereo not given) do in these assays?
Bead autofluor: inactive; BoNT-F LC inh: inactive; MazF activator: inactive; Anthrax LF inh2: inactive; VHR inh abs: inactive; BoNT A protease: inactive

What do the screens show for `CN(C)C(=O)Cn1c(=O)n(C)c2ccccc21`?
Bead autofluor: 22347; BoNT-F LC inh: inactive; MazF activator: inactive; Anthrax LF inh2: inactive; VHR inh abs: inactive; BoNT A protease: inactive

Results for CN(C)C(=O)/C(C#N)=C\c1cc(Br)c(Sc2ccc(Cl)cc2)o1 ?
Bead autofluor: inactive; BoNT-F LC inh: inactive; MazF activator: inactive; Anthrax LF inh2: inactive; VHR inh abs: inactive; BoNT A protease: inactive

Results for CCC1CCCCN1C(=O)COC(=O)CSc1ccc(C(N)=O)cc1[N+](=O)[O-] (stereo not given) ?
Bead autofluor: inactive; BoNT-F LC inh: inactive; MazF activator: inactive; Anthrax LF inh2: inactive; BoNT A protease: inactive

What do the screens show for `CCOC(=O)c1ccc(NC(=O)CSC2=NC(=O)C(CC)C(=O)N2)cc1` (stereo not given)?
Bead autofluor: 16464; BoNT-F LC inh: inactive; MazF activator: inactive; Anthrax LF inh2: inactive; VHR inh abs: inactive; BoNT A protease: inactive

What do the screens show for `COc1ccc(CCNC(=O)c2ccc(N3CCCC3=O)cc2)cc1OC`?
Bead autofluor: 21331; BoNT-F LC inh: inactive; MazF activator: inactive; Anthrax LF inh2: inactive; VHR inh abs: inactive; BoNT A protease: inactive

Results for C#CCNc1cc(C)nc2ncnn12 ?
Bead autofluor: 24731; BoNT-F LC inh: inactive; MazF activator: inactive; Anthrax LF inh2: inactive; VHR inh abs: inactive; BoNT A protease: inconclusive

How did Cn1c(N)c(C(=O)COC(=O)CCc2c[nH]c3ccccc23)c(=O)n(C)c1=O do in these assays?
Bead autofluor: inactive; BoNT-F LC inh: inactive; MazF activator: inactive; Anthrax LF inh2: inactive; VHR inh abs: inactive; BoNT A protease: inactive

How did COc1ccc(CC(=O)NC2CC2)cc1OC do in these assays?
Bead autofluor: inactive; BoNT-F LC inh: inactive; MazF activator: inactive; Anthrax LF inh2: inactive; VHR inh abs: 53; BoNT A protease: inactive

How did COC(=O)c1c(NC(=O)CCCC(=O)O)sc2c1CCC2 do in these assays?
Bead autofluor: 22669; BoNT-F LC inh: inactive; MazF activator: inactive; Anthrax LF inh2: inactive; VHR inh abs: inactive; BoNT A protease: inactive

Results for O=C(NCc1ccncc1)/C(=C/c1cccc([N+](=O)[O-])c1)NC(=O)c1ccccc1 ?
Bead autofluor: inactive; BoNT-F LC inh: 38; MazF activator: inactive; Anthrax LF inh2: inactive; VHR inh abs: inactive; BoNT A protease: inactive

What do the screens show for `S=C(Nc1ccc2c(c1)OCO2)NC1CCN(Cc2ccccc2)CC1`?
Bead autofluor: 20636; BoNT-F LC inh: inactive; MazF activator: inactive; Anthrax LF inh2: inactive; VHR inh abs: inactive; BoNT A protease: inactive

How did O=C(NC1(C(F)(F)F)NC(=O)N(Cc2ccco2)C1=O)c1cccs1 (stereo not given) do in these assays?
Bead autofluor: 20774; BoNT-F LC inh: inactive; MazF activator: inactive; Anthrax LF inh2: inactive; VHR inh abs: inactive; BoNT A protease: inactive

What do the screens show for `Cc1nc(C)c(-c2ccc(SCc3ccccc3C)nn2)s1`?
Bead autofluor: inactive; BoNT-F LC inh: inactive; MazF activator: inactive; Anthrax LF inh2: inactive; VHR inh abs: inactive; BoNT A protease: inactive

What do the screens show for `FC(F)(F)c1cnc(N2CCC(=NOCc3ccc(Cl)cc3)CC2)c(Cl)c1`?
Bead autofluor: inactive; BoNT-F LC inh: inactive; MazF activator: inactive; Anthrax LF inh2: inactive; VHR inh abs: inactive; BoNT A protease: inactive

Bioassay records as filed in PubChem BioAssay.
